# Experimental data as given in PMC7862700, “An all-to-all approach to the identification of sequence-specific readers for epigenetic DNA modifications on cytosine”.
# How the values were obtained:
# Assay in all cases: DAPPL (digital affinity profiling via proximity ligation, sequencing); 10 mM Tris-HCl pH 7.5, 50 mM NaCl, 1 mM DTT, 4% glycerol, room temperature, 30 min; GST-TFs on glutathione beads, 16-mer random dsDNA library, 0.1% formaldehyde crosslink after washing; high values mean tight binding
# [1] = biological target: T1, FLI1 (Homo sapiens, UniProt Q01543 1-452); conditions: protein: recombinant; tags: N-terminal GST; dsDNA, one strand shown
# T1 sequence: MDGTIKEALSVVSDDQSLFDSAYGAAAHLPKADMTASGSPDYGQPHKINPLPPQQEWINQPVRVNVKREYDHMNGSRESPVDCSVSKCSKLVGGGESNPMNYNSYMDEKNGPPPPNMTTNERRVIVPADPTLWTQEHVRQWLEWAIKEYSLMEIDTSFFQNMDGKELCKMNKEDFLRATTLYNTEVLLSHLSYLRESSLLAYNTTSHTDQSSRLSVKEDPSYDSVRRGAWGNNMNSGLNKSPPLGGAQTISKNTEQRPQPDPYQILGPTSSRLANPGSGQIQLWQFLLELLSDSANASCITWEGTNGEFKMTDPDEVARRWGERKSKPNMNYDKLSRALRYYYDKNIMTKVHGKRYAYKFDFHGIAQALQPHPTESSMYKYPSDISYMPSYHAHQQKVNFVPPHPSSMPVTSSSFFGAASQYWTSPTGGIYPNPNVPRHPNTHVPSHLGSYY
# Method in brief: (§1)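 A tag-only sample was pooled with DNA-barcoded human transcription factors that had been expressed in yeast as GST fusions and captured on glutathione beads. The pools were incubated for 30 min at room temperature with 200 nmole of a random double-stranded 16-mer DNA library in Tris/NaCl/DTT/glycerol buffer, then washed, crosslinked with 0.1% formaldehyde, proximity-ligated (BsaI/T4 ligase, 1 h, 37 °C), PCR-amplified and sequenced on an Illumina NextSeq500. Binding signal is each hexamer's read frequency for a factor divided by its frequency for the tag-only sample.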
# [2] = biological target: T2, ELK1 (Homo sapiens, UniProt P19419 1-428); conditions: protein: recombinant; tags: N-terminal GST; dsDNA, one strand shown
# T2 sequence: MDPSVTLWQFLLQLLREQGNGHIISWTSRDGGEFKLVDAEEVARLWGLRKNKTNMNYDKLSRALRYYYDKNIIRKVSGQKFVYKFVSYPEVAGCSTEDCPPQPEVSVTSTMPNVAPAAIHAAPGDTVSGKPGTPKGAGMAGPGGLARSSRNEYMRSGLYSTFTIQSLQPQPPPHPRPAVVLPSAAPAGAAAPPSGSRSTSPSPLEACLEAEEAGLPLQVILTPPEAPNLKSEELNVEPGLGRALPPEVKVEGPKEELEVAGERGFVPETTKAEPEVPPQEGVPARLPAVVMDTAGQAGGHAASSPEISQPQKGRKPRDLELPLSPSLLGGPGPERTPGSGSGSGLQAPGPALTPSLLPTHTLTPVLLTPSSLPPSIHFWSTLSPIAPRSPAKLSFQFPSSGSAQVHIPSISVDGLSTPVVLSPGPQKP
# Method in brief: as §1
# [3] = biological target: T3, GABPA (Homo sapiens, UniProt Q06546 1-454); conditions: protein: recombinant; tags: N-terminal GST; dsDNA, one strand shown
# T3 sequence: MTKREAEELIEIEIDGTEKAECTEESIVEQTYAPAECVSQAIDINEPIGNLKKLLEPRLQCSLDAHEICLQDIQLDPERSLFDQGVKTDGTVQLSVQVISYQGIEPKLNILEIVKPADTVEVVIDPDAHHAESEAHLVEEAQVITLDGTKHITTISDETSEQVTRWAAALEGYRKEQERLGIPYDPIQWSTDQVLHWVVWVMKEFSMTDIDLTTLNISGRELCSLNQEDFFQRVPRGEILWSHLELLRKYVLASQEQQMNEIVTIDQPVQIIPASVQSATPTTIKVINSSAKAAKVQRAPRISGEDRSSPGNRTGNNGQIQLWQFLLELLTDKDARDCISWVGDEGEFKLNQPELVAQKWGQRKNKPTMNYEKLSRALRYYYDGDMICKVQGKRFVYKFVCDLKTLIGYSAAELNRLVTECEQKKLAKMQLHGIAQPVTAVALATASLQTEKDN
# Method in brief: as §1
# [4] = biological target: T4, ERG (Homo sapiens, UniProt P11308 1-479); conditions: protein: recombinant; tags: N-terminal GST; dsDNA, one strand shown
# T4 sequence: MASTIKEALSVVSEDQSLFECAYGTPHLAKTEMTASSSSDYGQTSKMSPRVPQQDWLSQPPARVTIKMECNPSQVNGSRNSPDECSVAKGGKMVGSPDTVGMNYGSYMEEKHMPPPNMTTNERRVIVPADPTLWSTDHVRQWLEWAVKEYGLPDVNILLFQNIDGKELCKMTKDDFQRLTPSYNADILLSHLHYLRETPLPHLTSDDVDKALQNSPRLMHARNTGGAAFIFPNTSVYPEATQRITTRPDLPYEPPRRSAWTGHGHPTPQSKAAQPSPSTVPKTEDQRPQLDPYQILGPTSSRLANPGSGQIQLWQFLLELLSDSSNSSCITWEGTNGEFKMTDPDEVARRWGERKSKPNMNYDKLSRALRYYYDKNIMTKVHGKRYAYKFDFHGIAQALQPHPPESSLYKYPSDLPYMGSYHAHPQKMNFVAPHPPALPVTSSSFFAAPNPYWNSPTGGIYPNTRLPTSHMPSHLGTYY
# Method in brief: as §1
# [5] = biological target: ELF1 (Homo sapiens, UniProt P32519 1-619); conditions: protein: recombinant; tags: N-terminal GST; dsDNA, one strand shown
# Method in brief: as §1
# [6] = biological target: T5, EHF (Homo sapiens, UniProt Q9NZC4 1-300); conditions: protein: recombinant; tags: N-terminal GST; dsDNA, one strand shown
# T5 sequence: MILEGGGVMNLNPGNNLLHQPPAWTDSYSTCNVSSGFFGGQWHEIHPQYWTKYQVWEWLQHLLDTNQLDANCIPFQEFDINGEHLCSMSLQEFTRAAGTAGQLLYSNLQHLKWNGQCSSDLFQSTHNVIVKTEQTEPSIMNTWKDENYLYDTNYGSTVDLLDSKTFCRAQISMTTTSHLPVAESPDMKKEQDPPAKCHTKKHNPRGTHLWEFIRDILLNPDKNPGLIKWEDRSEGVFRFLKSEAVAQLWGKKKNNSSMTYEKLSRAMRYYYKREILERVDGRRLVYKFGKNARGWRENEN
# Method in brief: as §1
# [7] = biological target: SPI1 (Homo sapiens, UniProt P17947 1-270); conditions: protein: recombinant; tags: N-terminal GST; dsDNA, one strand shown
# Method in brief: as §1
# [8] = biological target: SPIB (Homo sapiens, UniProt Q01892 1-262); conditions: protein: recombinant; tags: N-terminal GST; dsDNA, one strand shown
# Method in brief: as §1
# [9] = biological target: T6, ELK3 (Homo sapiens, UniProt P41970 1-407); conditions: protein: recombinant; tags: N-terminal GST; dsDNA, one strand shown
# T6 sequence: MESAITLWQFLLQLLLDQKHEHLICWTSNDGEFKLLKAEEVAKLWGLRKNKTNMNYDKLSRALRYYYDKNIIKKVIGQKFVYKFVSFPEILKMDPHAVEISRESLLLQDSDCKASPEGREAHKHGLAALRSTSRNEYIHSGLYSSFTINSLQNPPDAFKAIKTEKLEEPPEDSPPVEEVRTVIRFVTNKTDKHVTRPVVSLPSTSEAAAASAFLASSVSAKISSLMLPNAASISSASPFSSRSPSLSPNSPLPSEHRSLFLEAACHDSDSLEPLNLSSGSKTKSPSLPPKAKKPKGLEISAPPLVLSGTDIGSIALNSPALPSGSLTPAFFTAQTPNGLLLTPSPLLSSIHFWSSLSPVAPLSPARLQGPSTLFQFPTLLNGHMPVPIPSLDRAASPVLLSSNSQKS
# Method in brief: as §1
# [10] = biological target: T7, FEV (Homo sapiens, UniProt Q99581 1-238); conditions: protein: recombinant; tags: N-terminal GST; dsDNA, one strand shown
# T7 sequence: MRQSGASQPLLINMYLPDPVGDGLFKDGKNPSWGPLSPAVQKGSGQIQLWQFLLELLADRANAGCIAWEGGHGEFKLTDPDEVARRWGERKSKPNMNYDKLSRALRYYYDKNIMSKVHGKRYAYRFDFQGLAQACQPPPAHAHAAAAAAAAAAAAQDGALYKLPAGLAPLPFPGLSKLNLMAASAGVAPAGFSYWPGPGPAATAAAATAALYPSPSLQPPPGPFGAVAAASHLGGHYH
# Method in brief: as §1
# [11] = biological target: ETV5 (Homo sapiens, UniProt P41161 1-510); conditions: protein: recombinant; tags: N-terminal GST; dsDNA, one strand shown
# Method in brief: as §1
# [12] = biological target: HSF1 (Homo sapiens, UniProt Q00613 1-529); conditions: protein: recombinant; tags: N-terminal GST; chain copies: 3; dsDNA, one strand shown
# Method in brief: as §1
# [13] = biological target: T8, SPIC (Homo sapiens, UniProt Q8N5J4 1-248); conditions: protein: recombinant; tags: N-terminal GST; dsDNA, one strand shown
# T8 sequence: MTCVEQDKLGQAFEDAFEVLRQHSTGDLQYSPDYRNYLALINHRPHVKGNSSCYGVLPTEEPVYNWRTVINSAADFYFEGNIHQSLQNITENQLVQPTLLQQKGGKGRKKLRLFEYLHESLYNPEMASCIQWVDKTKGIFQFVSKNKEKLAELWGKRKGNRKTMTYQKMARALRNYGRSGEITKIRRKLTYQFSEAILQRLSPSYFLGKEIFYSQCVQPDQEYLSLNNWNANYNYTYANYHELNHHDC
# Method in brief: as §1
# [14] = biological target: ELF4 (Homo sapiens, UniProt Q99607 1-663); conditions: protein: recombinant; tags: N-terminal GST; dsDNA, one strand shown
# Method in brief: as §1
# [15] = biological target: T9, ELK4 (Homo sapiens, UniProt P28324-2 1-405); conditions: protein: recombinant; tags: N-terminal GST; dsDNA, one strand shown
# T9 sequence: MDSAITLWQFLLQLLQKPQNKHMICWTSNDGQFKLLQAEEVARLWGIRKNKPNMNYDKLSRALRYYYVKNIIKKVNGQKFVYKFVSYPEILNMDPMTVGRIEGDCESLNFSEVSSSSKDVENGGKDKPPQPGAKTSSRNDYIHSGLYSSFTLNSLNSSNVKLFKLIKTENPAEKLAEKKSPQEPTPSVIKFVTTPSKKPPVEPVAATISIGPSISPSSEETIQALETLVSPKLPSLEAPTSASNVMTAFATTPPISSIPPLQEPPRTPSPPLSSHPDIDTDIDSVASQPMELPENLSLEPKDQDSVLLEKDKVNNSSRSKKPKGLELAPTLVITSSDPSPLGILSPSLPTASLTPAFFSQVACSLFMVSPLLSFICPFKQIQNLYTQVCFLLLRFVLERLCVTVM
# Method in brief: as §1
# [16] = biological target: T10, ETV2 (Homo sapiens, UniProt O00321 1-342); conditions: protein: recombinant; tags: N-terminal GST; dsDNA, one strand shown
# T10 sequence: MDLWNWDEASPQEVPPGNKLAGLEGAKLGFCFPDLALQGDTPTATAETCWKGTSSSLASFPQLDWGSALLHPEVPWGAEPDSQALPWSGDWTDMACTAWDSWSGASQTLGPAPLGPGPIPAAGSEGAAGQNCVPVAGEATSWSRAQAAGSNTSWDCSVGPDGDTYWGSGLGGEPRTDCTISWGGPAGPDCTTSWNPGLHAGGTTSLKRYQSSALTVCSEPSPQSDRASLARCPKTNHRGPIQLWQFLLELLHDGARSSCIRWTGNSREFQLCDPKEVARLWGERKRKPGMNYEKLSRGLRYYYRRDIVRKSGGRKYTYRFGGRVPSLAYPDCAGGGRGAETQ
# Method in brief: as §1
# [17] = biological target: T11, ELF3 (Homo sapiens, UniProt P78545 1-371); conditions: protein: recombinant; tags: N-terminal GST; dsDNA, one strand shown
# T11 sequence: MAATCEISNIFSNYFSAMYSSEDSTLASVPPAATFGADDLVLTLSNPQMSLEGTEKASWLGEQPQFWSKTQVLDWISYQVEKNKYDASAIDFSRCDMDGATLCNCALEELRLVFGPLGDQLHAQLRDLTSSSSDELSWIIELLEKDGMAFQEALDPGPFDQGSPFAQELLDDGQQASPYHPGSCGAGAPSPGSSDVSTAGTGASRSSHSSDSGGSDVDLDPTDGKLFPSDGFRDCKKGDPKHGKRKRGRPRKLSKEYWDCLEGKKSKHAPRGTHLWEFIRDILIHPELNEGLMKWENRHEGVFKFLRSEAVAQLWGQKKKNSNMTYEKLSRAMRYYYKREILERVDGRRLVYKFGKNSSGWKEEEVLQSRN
# Method in brief: as §1
# [18] = biological target: CRX (Homo sapiens, UniProt O43186 1-299); conditions: protein: recombinant; tags: N-terminal GST; dsDNA, one strand shown
# Method in brief: as §1
# [19] = biological target: ETV1 (Homo sapiens, UniProt P50549 1-477); conditions: protein: recombinant; tags: N-terminal GST; dsDNA, one strand shown
# Method in brief: as §1
# Chain of ELF4 (Q99607 whole entry): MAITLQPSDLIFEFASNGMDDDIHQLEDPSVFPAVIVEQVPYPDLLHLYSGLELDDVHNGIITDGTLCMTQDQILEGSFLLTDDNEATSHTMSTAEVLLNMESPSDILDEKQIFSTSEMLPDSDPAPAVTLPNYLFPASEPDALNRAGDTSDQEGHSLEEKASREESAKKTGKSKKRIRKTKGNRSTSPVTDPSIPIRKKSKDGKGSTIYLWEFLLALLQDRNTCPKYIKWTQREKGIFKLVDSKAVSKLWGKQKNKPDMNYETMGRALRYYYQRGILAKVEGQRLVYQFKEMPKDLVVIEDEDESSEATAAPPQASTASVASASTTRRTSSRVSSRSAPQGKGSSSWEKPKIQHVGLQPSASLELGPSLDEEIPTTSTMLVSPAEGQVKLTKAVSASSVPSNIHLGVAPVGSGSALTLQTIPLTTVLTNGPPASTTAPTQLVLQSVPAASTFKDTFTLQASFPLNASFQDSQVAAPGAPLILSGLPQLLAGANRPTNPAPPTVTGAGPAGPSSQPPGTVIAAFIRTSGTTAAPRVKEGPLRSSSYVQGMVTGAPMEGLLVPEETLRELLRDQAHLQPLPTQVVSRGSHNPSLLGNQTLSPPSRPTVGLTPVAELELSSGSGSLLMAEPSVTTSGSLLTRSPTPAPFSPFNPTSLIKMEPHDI
# Chain of CRX (O43186 whole entry): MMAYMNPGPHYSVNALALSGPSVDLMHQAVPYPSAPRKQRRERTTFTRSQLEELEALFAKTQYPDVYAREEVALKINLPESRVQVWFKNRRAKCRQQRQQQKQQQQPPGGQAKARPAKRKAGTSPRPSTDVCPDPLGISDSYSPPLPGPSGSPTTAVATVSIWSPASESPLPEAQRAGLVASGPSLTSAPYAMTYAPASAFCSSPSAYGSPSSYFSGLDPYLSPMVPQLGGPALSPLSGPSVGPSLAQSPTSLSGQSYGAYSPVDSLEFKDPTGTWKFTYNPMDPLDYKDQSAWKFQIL
# Chain of ETV1 (P50549 whole entry): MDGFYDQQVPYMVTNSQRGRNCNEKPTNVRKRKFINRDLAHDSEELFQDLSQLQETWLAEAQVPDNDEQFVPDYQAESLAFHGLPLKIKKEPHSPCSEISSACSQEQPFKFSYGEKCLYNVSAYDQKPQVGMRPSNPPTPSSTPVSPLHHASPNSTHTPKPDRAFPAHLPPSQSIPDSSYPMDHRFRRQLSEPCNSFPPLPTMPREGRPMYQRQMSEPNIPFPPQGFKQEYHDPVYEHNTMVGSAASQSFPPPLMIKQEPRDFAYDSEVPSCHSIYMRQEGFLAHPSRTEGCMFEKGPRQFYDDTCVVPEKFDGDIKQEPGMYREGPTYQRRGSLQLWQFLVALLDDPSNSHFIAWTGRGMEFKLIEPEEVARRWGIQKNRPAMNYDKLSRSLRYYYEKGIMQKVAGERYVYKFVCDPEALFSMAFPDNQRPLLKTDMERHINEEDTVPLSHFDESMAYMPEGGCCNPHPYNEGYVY
# Chain of SPIB (Q01892 whole entry): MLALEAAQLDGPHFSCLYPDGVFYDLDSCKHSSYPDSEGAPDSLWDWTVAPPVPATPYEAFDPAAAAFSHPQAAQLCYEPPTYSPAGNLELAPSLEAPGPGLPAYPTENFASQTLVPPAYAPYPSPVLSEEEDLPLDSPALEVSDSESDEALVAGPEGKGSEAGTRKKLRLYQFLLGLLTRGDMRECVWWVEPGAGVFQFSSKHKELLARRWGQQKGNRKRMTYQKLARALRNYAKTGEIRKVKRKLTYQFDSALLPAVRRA
# Chain of HSF1 (Q00613 whole entry): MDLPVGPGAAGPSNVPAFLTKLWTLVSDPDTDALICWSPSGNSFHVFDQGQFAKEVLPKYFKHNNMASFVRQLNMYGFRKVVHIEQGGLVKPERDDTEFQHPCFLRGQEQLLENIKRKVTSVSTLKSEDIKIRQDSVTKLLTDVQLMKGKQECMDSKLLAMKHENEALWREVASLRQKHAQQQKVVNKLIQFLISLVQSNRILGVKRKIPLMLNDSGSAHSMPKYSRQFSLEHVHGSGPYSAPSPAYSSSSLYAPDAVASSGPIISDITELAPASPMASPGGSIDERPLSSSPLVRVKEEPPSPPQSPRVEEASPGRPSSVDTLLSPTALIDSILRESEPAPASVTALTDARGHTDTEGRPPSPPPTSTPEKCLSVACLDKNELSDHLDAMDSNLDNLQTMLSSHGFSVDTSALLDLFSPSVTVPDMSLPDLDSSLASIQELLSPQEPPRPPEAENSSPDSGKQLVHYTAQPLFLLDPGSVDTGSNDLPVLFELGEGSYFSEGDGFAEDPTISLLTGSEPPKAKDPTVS
# Chain of ELF1 (P32519 whole entry): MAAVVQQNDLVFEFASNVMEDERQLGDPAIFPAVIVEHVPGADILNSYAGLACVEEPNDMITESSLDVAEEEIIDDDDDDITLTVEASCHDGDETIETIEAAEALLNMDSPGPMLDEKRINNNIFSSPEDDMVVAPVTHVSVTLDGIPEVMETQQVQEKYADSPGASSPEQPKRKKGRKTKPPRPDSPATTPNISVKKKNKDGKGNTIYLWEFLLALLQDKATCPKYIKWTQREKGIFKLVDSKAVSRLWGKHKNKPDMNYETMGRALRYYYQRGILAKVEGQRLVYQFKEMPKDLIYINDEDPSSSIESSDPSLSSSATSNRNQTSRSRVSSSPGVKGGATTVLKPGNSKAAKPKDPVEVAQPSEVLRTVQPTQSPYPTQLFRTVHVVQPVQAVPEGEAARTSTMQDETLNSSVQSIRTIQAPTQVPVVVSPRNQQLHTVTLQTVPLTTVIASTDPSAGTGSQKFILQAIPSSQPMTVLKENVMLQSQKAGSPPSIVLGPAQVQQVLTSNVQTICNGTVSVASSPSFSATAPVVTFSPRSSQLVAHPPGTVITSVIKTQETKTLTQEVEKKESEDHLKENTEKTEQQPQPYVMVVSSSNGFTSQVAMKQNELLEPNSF
# Chain of ETV5 (P41161 whole entry): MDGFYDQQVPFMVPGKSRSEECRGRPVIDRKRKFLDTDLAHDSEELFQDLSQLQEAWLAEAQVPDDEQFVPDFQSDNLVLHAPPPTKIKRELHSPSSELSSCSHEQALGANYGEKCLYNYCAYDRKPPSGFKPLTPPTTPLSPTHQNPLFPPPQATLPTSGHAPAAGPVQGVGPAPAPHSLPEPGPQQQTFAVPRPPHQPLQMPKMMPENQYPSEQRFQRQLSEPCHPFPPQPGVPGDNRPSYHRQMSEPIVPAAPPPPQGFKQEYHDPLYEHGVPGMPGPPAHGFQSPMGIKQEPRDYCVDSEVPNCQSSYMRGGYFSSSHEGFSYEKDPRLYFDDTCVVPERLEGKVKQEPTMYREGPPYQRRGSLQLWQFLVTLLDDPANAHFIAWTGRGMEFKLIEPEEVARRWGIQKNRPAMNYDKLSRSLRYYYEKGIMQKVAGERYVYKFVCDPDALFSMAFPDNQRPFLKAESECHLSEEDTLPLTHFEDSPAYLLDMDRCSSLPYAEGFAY
sequence,measurement,setting,value
CCACTT,binding signal,[1],"1.86 fold enrichment (6-mer frequency, TF over GST control)"
same,binding signal,[2],"1.86 fold enrichment (6-mer frequency, TF over GST control)"
same,binding signal,[3],"1.81 fold enrichment (6-mer frequency, TF over GST control)"
same,binding signal,[4],"2.02 fold enrichment (6-mer frequency, TF over GST control)"
same,binding signal,[5],"1.85 fold enrichment (6-mer frequency, TF over GST control)"
same,binding signal,[6],"1.93 fold enrichment (6-mer frequency, TF over GST control)"
same,binding signal,[7],"2.41 fold enrichment (6-mer frequency, TF over GST control)"
same,binding signal,[8],"1.74 fold enrichment (6-mer frequency, TF over GST control)"
same,binding signal,[9],"1.83 fold enrichment (6-mer frequency, TF over GST control)"
same,binding signal,[10],"2.3 fold enrichment (6-mer frequency, TF over GST control)"
same,binding signal,[11],"1.99 fold enrichment (6-mer frequency, TF over GST control)"
same,binding signal,[12],"1.25 fold enrichment (6-mer frequency, TF over GST control)"
same,binding signal,[13],"1.63 fold enrichment (6-mer frequency, TF over GST control)"
same,binding signal,[14],"1.98 fold enrichment (6-mer frequency, TF over GST control)"
same,binding signal,[15],"1.77 fold enrichment (6-mer frequency, TF over GST control)"
same,binding signal,[16],"1.91 fold enrichment (6-mer frequency, TF over GST control)"
same,binding signal,[17],"1.59 fold enrichment (6-mer frequency, TF over GST control)"
same,binding signal,[18],"1.36 fold enrichment (6-mer frequency, TF over GST control)"
same,binding signal,[19],"1.95 fold enrichment (6-mer frequency, TF over GST control)"
